Results taken from a collection of fitness landscapes (doi:10.1016/j.celrep.2020.107928).
In all, about 81,000 sequences were measured (“one-hybrid fitness for binding parS DNA”: median about -0.17, highest 2% from about 0.51 on). The full list was thinned out, with the highest values kept by preference.

B1: Caulobacter ParB omega fusion; a variant is named by its letters at X, in order, B8GW30 (parent)
chain: MESVVVGEPGMSEGRRGLGRGLSALLGEVDAAPAQAPGEQLGGSREAPIEILQRNPDQPRRTFREEDLEDLSNSIREKGVLQPILVRPSPDTAGEYQIVAGERAWRAAQRAGLKTVPIMVRELDDLAVLEIGIIENVQRADLNVLEEALSYKVLMEKFERTQENIAQTIGKSXSHVANXMRLLXLPDEVQSYLVSGELTAXHARAIAAAADPVALAKQIIEGGLSVRETEALARKAPNLSAGKSKGGRPPRVKDTDTQALESDLSSVLGLDVSIDHRGSTGTLTITYATLEQLDDLCNRLTRGI

Variants of: B1
Assay: one-hybrid fitness for binding parS DNA (scaled: cognate 1, non-cognate 0); higher = stronger binding
Conditions: with parS DNA site
Summary of the method: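 The reporter was HIS3, with the binding site 19 bp from the promoter, in E. coli USO used for bacterial one-hybrid selection of Caulobacter ParB libraries with four specificity codons randomised. Growth was on M9 lacking histidine, with 0.1 mM IPTG and 5 mM 3-AT, for 48 hours at 37°C. Illumina sequencing covered plasmids before and after selection; three replicate libraries were pooled and variants with under 10 reads dropped. A fitness score is the log change in variant-to-wild-type read ratio, rescaled to the cognate and non-cognate references.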

one-hybrid fitness for binding parS DNA, 0.35:
RAWM

one-hybrid fitness for binding parS DNA, 0.219:
RKWF

one-hybrid fitness for binding parS DNA, 0.738:
RRAG

one-hybrid fitness for binding parS DNA, 0.471:
RIWY

one-hybrid fitness for binding parS DNA, 1.02:
RCWG

one-hybrid fitness for binding parS DNA, 0.945:
RLKG

one-hybrid fitness for binding parS DNA, 0.93:
RSWG

one-hybrid fitness for binding parS DNA, 0.952:
RKWG

one-hybrid fitness for binding parS DNA, 0.258:
RVDM

one-hybrid fitness for binding parS DNA, 0.844:
RHWG

one-hybrid fitness for binding parS DNA, 0.247:
RLKH

one-hybrid fitness for binding parS DNA, 0.947:
RVNC

one-hybrid fitness for binding parS DNA, 0.989:
RAWG

one-hybrid fitness for binding parS DNA, 0.393:
RKWY

one-hybrid fitness for binding parS DNA, 0.985:
RIWG

one-hybrid fitness for binding parS DNA, 0.846:
RVDC

one-hybrid fitness for binding parS DNA, 0.201:
RCML

one-hybrid fitness for binding parS DNA, 0.991:
RLVG

one-hybrid fitness for binding parS DNA, 0.831:
RRFG

one-hybrid fitness for binding parS DNA, 0.361:
RIWM

one-hybrid fitness for binding parS DNA, 0.744:
RFWG

one-hybrid fitness for binding parS DNA, ≤ 0.2:
QTRM
ARLQ
CHSG
PFAT
QRRC
SRTM
KSRC
KFWG
RHWQ
RHWM
DFWG
KKLC
FRWG
IIKT
IYPT
DRGE
FVTP
HMNE
PPQC
RERK
DGKG
IFLY
DNYC
ALFC
RDWG
RSWF
REWG
RPWG
RAWK
NGLR
NTER
REFQ
WDSN
KYTC
TIAK
PMKR
RLVK
RLKP
RLVQ
QRLA
IESL
KWDD
RVNE
RVDF
RVNR
YLAV
CPVL
ANSF
GFRL
RRAR
RRAP
RRFM
RRFD
SKVG
CPAW
QCMI
